Hit rate of the full screen: of about 350,000 compounds, about 450 (0.13%) were called active. No rule for the calls is given here. A selection follows. Measured potencies and affinities stand elsewhere.
Test: inhibitors of VEEV TC-83 cytopathic effect, confirmation, Vero cells (AID 588727)
Conditions: VEEV TC-83 cytopathic effect inhibition, at 20 µM
[1] = stronger effect = higher value unless noted
[2] = measured here: 10K pilot screen inhibition, stronger effect = higher value

COc1ccc(NC(=O)c2ccco2)c([N+](=O)[O-])c1
inhibition [1]: inactive

O=c1c2c([nH]c3ccccc13)CCCC2
inhibition [1]: 0.1% (inactive)

O=c1c2c([nH]c3ccccc13)CCCCC2
inhibition [1]: 2.45% (inactive)

Fc1ccc(NC(=S)NCc2ccc3c(c2)OCO3)cc1
inhibition [1]: 1.24% (inactive)

COc1ccc(CCNC(=O)Cn2c(=O)oc3cc(Cl)ccc32)cc1OC
inhibition [1]: 1.85% (inactive)

COCCNC(=O)/C(C#N)=C/C=C/c1ccccc1[N+](=O)[O-]
inhibition [1]: 55.2% (inactive)

O=C(/C=C/c1ccccc1[N+](=O)[O-])NC1CCCC1
inhibition [1]: inactive

CC1CCCCC1NC(=O)/C(C#N)=C/c1ccccc1F (configuration not stated)
inhibition [1]: 10.5% (inactive)

N#C/C(=C\c1ccccc1[N+](=O)[O-])C(=O)NC1CCCCC1
inhibition [1]: 6.23% (inactive)

Cc1ccc(-c2nn(-c3ccccc3)cc2/C=N/n2c(-c3ccncc3)n[nH]c2=S)cc1
inhibition [1]: 0.07% (inactive)

COc1cc(C(=O)NNC(=O)CCOc2ccccc2)cc(OC)c1OC
inhibition [1]: inactive

O=C(COc1ccc(-c2ccccc2)cc1)NNC(=O)NC1CCCCC1
inhibition [1]: 0.67% (inactive)

N#Cc1c(NC(=O)c2ccc(Cn3cc(Br)cn3)o2)sc2c1CCCCCC2
inhibition [1]: inactive

COCC1CCCCN1C(=O)c1cccc(OC2CCN(C(=O)C3CC3)CC2)c1 (configuration not stated)
inhibition [1]: inactive

COc1ccc(C(=O)NCc2ccc(F)cc2)cc1S(=O)(=O)N1CCCC1
inhibition [1]: 10.6% (inactive)

Cc1cc(OC(=O)c2cc(Cl)nc3ccccc23)ccc1Cl
inhibition [1]: 2.81% (inactive)

CSCCC(NS(=O)(=O)c1ccc2[nH]c(=O)c(=O)[nH]c2c1)C(=O)O (configuration not stated)
inhibition [1]: inactive

CCNC(=O)C1CCCc2c1[nH]c1ccc(Cl)cc21 (configuration not stated)
inhibition (stronger effect = higher value): 0.89% (inactive) | inhibition [2]: 1.04%

CCOC(=O)C1CCCc2c1[nH]c1ccc(Cl)cc21 (configuration not stated)
inhibition [1]: 0.82% (inactive)

COc1ccc(-c2nn(-c3ccccc3)cc2/C=C/C(=O)N2CCOCC2)cc1OC
inhibition [1]: 7.65% (inactive)

Cc1cc(C)cc(N(C(=O)c2ccc(Br)o2)C2C=CS(=O)(=O)C2)c1 (configuration not stated)
inhibition [1]: inactive

O=[N+]([O-])c1cccc(/C=N/Nc2nc(NCc3ccccc3)nc(N3CCOCC3)n2)c1
inhibition [1]: 2.74% (inactive)

O=[N+]([O-])c1ccc(/C=N/Nc2nc(NCc3ccccc3)nc(N3CCOCC3)n2)cc1
inhibition [1]: 3.18% (inactive)

COc1ccc2c(c1)OC[C@H]1[C@H]2N2C(=O)c3cc(Br)ccc3NC(=O)[C@@]2(C)[C@H]1c1ccccc1
inhibition [1]: 1.07% (inactive)

O=c1[nH]ncc(N2CCCC2)c1Cl
inhibition [1]: inactive

CC(=O)c1cc(C)ccc1OC(=O)c1ccco1
inhibition [1]: inactive

CC(NC(=O)c1cccc(S(=O)(=O)N2CCN(Cc3ccccc3)CC2)c1)c1ccc(Br)cc1 (configuration not stated)
inhibition [1]: 2.86% (inactive)

COc1ccc(NC(=O)CCCN2C(=O)/C(=C\c3ccco3)SC2=S)cc1
inhibition [1]: 13.5% (inactive)

O=C(CCCN1C(=O)/C(=C/c2ccco2)SC1=S)Nc1cccc(C(=O)O)c1
inhibition [1]: 11.7% (inactive)

O=C(CC(CC(=O)c1ccccc1)c1ccccc1)c1ccccc1
inhibition [1]: 1.3% (inactive)

O=C(CC(C(=O)c1ccccc1)c1ccccc1)c1ccccc1 (configuration not stated)
inhibition [1]: 12.6% (inactive)

CC(=O)N/C(=C/c1ccc(OS(=O)(=O)c2ccc(C)cc2)cc1)C(=O)NCCCO
inhibition [1]: inactive

NC(=O)N1c2ccccc2C=Cc2ccccc21
inhibition [1]: 0.99% (inactive) | outcome [1]: inactive

CNC(=O)N1c2ccccc2C=Cc2ccccc21
inhibition [1]: 1.28% (inactive)

COc1ccc(OCc2cc(C(=O)NCC(C)(C)N3CCOCC3)no2)c(Cl)c1
inhibition [1]: 2.39% (inactive)

OC(COCc1cccs1)CN1CCN(c2cccc(Cl)c2)CC1 (configuration not stated)
inhibition [1]: inactive

Cc1ccc(C(=O)C=CC=Cc2ccccc2)cc1
inhibition [1]: inactive

Cc1ccc(/C=C/C(=O)c2ccccc2)cc1
inhibition [1]: inactive

CCCCn1cnc2c(SCc3ccccc3Cl)nc(N)nc21
inhibition [1]: 6.5% (inactive)

Cn1cnc2c(SCc3ccccc3)ncnc21
inhibition [1]: inactive

OCCn1cnc2c(SCc3ccccc3)ncnc21
inhibition [1]: 6.32% (inactive)

CC(C)Cn1cnc2c(SCc3ccccc3Cl)nc(N)nc21
inhibition [1]: 9.3% (inactive)

CCC(C(=O)NCCCN1CCCC1=O)n1c2ccccc2c2nc(=O)cc(C)n21 (configuration not stated)
inhibition [1]: inactive

CC(C)C(C)NC(=O)CN1C(=O)NC(C)(c2ccc3ccccc3c2)C1=O (configuration not stated)
inhibition [1]: inactive

Cc1cc(SCC(=O)Nc2ncc(Cl)cc2Cl)nc2ccccc12
inhibition [1]: 0.95% (inactive)

COCCn1c(SCC(=O)Nc2ccc(Cl)cn2)nc2ccccc21
inhibition [1]: 2.54% (inactive)

CC(Sc1nnc(-c2ccccc2)c(-c2ccccc2)n1)C(=O)Nc1ncc(Cl)cc1Cl (configuration not stated)
inhibition [1]: 0.85% (inactive)

COc1ccc(-n2c(SC(C)C(=O)Nc3ncc(Cl)cc3Cl)nc3ccccc32)cc1 (configuration not stated)
inhibition [1]: 8.08% (inactive)

CCN(CC)S(=O)(=O)c1ccc(NN=c2c(=O)c3ccccc3c2=O)cc1
inhibition [1]: 0.93% (inactive)

CCOC(=O)C1(CCOC)CCN(C(=O)Cc2ccsc2)CC1
inhibition [1]: 0.57% (inactive)

CCOC(=O)c1cn(Cc2ccccc2)nc1-c1ccccc1
inhibition [1]: inactive

Cc1cc(/C=N\NC(=O)c2cccs2)c(C)n1-c1ccc2ncccc2c1
inhibition [1]: 11.1% (inactive)

Cc1cccc(-n2c(C)cc(/C=N\NC(=O)c3ccco3)c2C)c1
inhibition [1]: 1.2% (inactive)

COCCOC1CCN(C(=O)c2cc(COc3ccc(F)cc3F)on2)CC1
inhibition [1]: 1.37% (inactive)

CCOC(=O)c1c(SC)n(-c2ccccc2)c(=S)n(-c2ccccc2)c1=O
inhibition [1]: 0.87% (inactive)

CCOC(=O)c1c2c(c(=S)n(-c3ccccc3)c1N)CCC2
inhibition (stronger effect = higher value): 4.5% (inactive) | inhibition [2]: 3.38%

CCOc1ccc(CSC(=N)N)cc1[N+](=O)[O-]
inhibition [1]: 9.41% (inactive)

COc1ccc(CSC(=N)N)cc1[N+](=O)[O-]
inhibition [1]: 4.91% (inactive)

Nc1nc(N)nc(-c2cccc(Cl)c2)n1
inhibition [1]: 1.28% (inactive)

COc1ccccc1CN1CCN(C(=O)c2cccc3ccccc23)CC1
inhibition [1]: inactive

Cc1ccc2c(CC(=O)Nc3nc(C)cs3)coc2c1
inhibition [1]: 5.51% (inactive)

Cc1cc2occ(CC(=O)Nc3nccs3)c2cc1C(C)C
inhibition [1]: 0.63% (inactive)

Cc1c(N(C)S(=O)(=O)c2cccc(C(=O)NCC3CCCO3)c2)c(=O)n(-c2ccccc2)n1C (configuration not stated)
inhibition [1]: 1.98% (inactive)

NC(=O)C1CCN(C(=O)c2cc(S(=O)(=O)N3CCOCC3)c(Cl)cc2Cl)CC1
inhibition [1]: 0.6% (inactive)
